This is one part of the list. Calls of active or inactive are those of the source.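 The calls were made as follows: active = cell growth inhibition above the hit limit set in the earlier mutant JAK2 cell screen (cut at about 27% in these data); inactive = the rest.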

These results are taken from PubChem BioAssay AID1520 (The Scripps Research Institute Molecular Screening Center, 2009).

The nature of the experiment: parental Ba/F3 cell viability inhibition, counter-screen for JAK2V617F inhibitor project, murine pro-B, CellTiter-Glo luminescence (AID 1520).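 Also: plate controls were DMSO-treated cells for no effect and JAK Inhibitor I control wells for full effect.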 Particulars: at 5.6 µM, active compounds read high, cells kept alive by added IL-3. Background: A counterscreen serves to expose hits that act by an unwanted route or on another target.
Broadly, the inhibition is the change of the read-out against control, counted positive when it falls. Take `COc1ccccc1N1CCN(Cc2ccc(OC)c3ccccc23)CC1`: the inhibition was -5.1% (inactive).
Consider `CN(Cc1ccc2nsnc2c1)Cc1nc(Cc2cccc(F)c2)no1`, for which the inhibition is -7.97% (inactive).
The value for `Cc1cccc(NC(=O)c2ccc([N+](=O)[O-])o2)c1` was 10.6% (inactive); that for `COc1cc(OC)c(C(=O)NC2CCCCCC2)cc1OC` was -5.51% (inactive); that for `CCC1CCCCN1CCCNC(=O)c1cc2c(Cl)nc3ccccc3c2s1` (stereo not drawn) was 0.54% (inactive).
Take `O=C(CCl)Nc1ccc(Sc2ccc(NC(=O)CCl)cc2)cc1`: the inhibition was 47.3% (active).
On to `CCCc1nc2ccccc2c(=O)n1/N=C/c1ccc(O)c(O)c1`, for which the inhibition was 1.92% (inactive).
On to `COc1ccc(OC)c(Nc2nc(-c3ccc(O)c(O)c3)cs2)c1`, for which the inhibition was 72.9% (active).
In the case of `Cc1ccc(C2=NN(C)c3nc4ccccc4n3C2)cc1`, the inhibition is -0.44% (inactive).
For `Cc1ccc(NC(=S)N(CCCN2CCC(C)CC2)Cc2ccco2)cc1`, the inhibition is 28.7% (active).
As for `CSCC(=O)N1CCCC(C(=O)c2cc(F)ccc2F)C1` (stereo not drawn), the inhibition is -3.79% (inactive).
In the case of `c1ccc2c(c1)CSc1sccc1C2=C1CCNCC1`, the inhibition is 0.77% (inactive).
Consider `N#C/C=C\Oc1ccc(Cl)cc1N`, for which the inhibition was -2.4% (inactive).
As to `Cn1c(CCN2CCCCCC2)nc2cc(NC(=O)Nc3ccccc3)ccc21`, the inhibition is -5% (inactive).
Regarding `Oc1ccc(/C=N/Nc2ccc(C(F)(F)F)cn2)cc1O`, the inhibition was 76.2% (active).
Take `COc1cc(OC)cc(C(=O)N[C@H](C(=O)Nc2nc3ccccc3[nH]2)C(C)C)c1`: the inhibition was 86% (active).
Take `Cc1ccc(S(=O)(=O)C2(S(=O)(=O)c3ccc(C)cc3)CCCC2)cc1`: the inhibition is 32.1% (active).
The value for `O=c1oc2ccccc2cc1-c1cn(-c2ccccc2)c(=S)[nH]1` was 50% (active); that for `CCn1c(/C=C/c2ccc([N+](=O)[O-])o2)nc2ccccc2c1=O` was 106% (active).
To `COc1ccc(Cc2nnc(N/N=C/c3ccccc3O)[nH]c2=O)cc1OC` belongs 85.6% (active).
For the compound `COc1ccc(-c2csc(Nc3ccc(O)cc3)n2)cc1`, the inhibition was 63% (active).
Consider `CCCn1c(NC(=O)C23CC4CC(CC(O)(C4)C2)C3)nc2ccccc21`, for which the inhibition was -7.65% (inactive).
The value for `O=C(CCl)N(Cc1cccc([N+](=O)[O-])c1)c1cccc(Cl)c1` was 87.5% (active).
